# Measured values: article PMC7862700, “An all-to-all approach to the identification of sequence-specific readers for epigenetic DNA modifications on cytosine”
# Columns and labels:
# Experiment in all cases: DAPPL (digital affinity profiling via proximity ligation, sequencing); 10 mM Tris-HCl pH 7.5, 50 mM NaCl, 1 mM DTT, 4% glycerol, room temperature, 30 min; GST-TFs on glutathione beads, 16-mer random dsDNA library, 0.1% formaldehyde crosslink after washing; high values mean tight binding
# Details in all cases: protein: recombinant; tags: N-terminal GST; dsDNA, one strand shown
# [1] = target: T1, ELK1 (Homo sapiens, UniProt P19419 1-428)
# T1 sequence: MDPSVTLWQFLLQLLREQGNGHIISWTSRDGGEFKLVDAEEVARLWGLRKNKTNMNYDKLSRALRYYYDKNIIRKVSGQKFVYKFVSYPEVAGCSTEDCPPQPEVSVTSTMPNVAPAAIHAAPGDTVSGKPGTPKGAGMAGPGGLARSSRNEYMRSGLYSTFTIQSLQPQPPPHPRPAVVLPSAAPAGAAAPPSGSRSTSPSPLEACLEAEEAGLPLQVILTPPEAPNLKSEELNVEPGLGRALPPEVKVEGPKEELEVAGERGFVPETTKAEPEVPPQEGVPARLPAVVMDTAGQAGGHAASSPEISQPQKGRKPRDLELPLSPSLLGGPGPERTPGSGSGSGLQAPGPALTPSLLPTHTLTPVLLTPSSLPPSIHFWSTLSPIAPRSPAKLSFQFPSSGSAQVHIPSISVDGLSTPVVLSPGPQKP
# How it was run: (§1)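 GST fusions of human transcription factors were expressed in yeast and captured with glutathione beads. Once given DNA barcodes and pooled alongside a tag-only sample, they were incubated for 30 min at room temperature with 200 nmole of a random double-stranded 16-mer DNA library in Tris/NaCl/DTT/glycerol buffer, then washed, crosslinked (0.1% formaldehyde), proximity-ligated, PCR-amplified and sequenced on an Illumina NextSeq500. The binding signal of each hexamer is its read frequency for a factor divided by its frequency for the tag-only sample.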
# [2] = target: T2, GABPA (Homo sapiens, UniProt Q06546 1-454)
# T2 sequence: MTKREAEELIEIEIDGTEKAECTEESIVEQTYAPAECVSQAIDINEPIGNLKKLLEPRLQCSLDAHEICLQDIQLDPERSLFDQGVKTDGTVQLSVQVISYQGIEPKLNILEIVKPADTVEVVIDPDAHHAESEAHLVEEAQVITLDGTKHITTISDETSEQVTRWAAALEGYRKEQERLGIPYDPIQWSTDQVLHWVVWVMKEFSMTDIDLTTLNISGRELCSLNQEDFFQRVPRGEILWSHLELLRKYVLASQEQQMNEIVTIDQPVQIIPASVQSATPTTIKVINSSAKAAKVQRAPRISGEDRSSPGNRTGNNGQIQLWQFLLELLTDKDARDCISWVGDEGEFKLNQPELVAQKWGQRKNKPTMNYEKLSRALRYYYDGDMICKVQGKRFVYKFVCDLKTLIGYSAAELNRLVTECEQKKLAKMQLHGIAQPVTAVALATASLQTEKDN
# How it was run: as §1
# [3] = target: T3, ERG (Homo sapiens, UniProt P11308 1-479)
# T3 sequence: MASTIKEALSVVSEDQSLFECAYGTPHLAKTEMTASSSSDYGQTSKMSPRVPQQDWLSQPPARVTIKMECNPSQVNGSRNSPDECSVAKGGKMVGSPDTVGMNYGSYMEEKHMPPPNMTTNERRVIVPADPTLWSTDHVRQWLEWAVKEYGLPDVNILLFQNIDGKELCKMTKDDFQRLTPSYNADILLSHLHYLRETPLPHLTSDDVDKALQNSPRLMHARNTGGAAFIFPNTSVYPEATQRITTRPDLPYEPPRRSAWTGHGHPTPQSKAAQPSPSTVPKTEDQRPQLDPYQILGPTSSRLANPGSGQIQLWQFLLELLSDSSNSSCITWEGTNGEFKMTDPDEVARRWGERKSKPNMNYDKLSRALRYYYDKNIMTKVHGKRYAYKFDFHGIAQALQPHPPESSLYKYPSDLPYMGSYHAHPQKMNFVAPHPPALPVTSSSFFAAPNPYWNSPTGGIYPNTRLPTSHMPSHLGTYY
# How it was run: as §1
# [4] = target: ELF1 (Homo sapiens, UniProt P32519 1-619)
# How it was run: as §1
# [5] = target: T4, EHF (Homo sapiens, UniProt Q9NZC4 1-300)
# T4 sequence: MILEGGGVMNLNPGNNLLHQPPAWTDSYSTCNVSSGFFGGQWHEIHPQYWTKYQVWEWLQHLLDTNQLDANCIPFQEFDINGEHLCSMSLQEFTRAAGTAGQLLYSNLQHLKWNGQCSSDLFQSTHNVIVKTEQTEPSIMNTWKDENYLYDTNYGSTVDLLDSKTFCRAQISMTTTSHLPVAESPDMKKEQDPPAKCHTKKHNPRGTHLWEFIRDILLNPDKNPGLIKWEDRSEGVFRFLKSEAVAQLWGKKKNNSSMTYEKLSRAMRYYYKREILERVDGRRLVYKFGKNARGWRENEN
# How it was run: as §1
# [6] = target: T5, ELK3 (Homo sapiens, UniProt P41970 1-407)
# T5 sequence: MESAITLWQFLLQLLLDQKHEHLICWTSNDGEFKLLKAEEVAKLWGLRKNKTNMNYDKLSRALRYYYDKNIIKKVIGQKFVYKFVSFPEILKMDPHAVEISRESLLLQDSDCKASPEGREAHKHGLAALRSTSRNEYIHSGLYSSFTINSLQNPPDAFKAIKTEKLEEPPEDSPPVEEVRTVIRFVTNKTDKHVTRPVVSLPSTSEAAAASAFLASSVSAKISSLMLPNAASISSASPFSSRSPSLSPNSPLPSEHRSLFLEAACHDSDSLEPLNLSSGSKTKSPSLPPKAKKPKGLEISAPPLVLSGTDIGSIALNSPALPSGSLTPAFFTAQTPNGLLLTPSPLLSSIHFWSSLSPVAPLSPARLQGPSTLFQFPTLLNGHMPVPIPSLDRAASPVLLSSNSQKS
# How it was run: as §1
# [7] = target: T6, FEV (Homo sapiens, UniProt Q99581 1-238)
# T6 sequence: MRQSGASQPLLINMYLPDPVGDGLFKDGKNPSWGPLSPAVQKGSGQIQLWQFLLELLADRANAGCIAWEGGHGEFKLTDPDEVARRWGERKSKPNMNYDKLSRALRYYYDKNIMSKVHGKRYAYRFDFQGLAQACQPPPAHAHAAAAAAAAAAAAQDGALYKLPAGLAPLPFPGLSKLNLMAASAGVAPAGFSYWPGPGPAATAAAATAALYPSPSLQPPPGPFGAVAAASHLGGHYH
# How it was run: as §1
# [8] = target: ETV5 (Homo sapiens, UniProt P41161 1-510)
# How it was run: as §1
# [9] = target: ELF4 (Homo sapiens, UniProt Q99607 1-663)
# How it was run: as §1
# [10] = target: T7, ELF3 (Homo sapiens, UniProt P78545 1-371)
# T7 sequence: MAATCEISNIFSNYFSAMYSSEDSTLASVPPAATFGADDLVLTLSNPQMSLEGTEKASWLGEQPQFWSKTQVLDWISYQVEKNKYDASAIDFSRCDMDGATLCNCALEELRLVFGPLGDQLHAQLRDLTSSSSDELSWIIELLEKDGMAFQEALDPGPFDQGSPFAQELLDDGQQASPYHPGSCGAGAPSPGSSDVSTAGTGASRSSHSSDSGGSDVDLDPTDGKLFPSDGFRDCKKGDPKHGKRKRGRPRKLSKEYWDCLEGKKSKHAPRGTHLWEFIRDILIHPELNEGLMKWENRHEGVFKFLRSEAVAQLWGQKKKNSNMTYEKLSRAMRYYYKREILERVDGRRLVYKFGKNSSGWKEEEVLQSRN
# How it was run: as §1
# [11] = target: ETV1 (Homo sapiens, UniProt P50549 1-477)
# How it was run: as §1
# [12] = target: T8, ETV3L (Homo sapiens, UniProt Q6ZN32 1-361)
# T8 sequence: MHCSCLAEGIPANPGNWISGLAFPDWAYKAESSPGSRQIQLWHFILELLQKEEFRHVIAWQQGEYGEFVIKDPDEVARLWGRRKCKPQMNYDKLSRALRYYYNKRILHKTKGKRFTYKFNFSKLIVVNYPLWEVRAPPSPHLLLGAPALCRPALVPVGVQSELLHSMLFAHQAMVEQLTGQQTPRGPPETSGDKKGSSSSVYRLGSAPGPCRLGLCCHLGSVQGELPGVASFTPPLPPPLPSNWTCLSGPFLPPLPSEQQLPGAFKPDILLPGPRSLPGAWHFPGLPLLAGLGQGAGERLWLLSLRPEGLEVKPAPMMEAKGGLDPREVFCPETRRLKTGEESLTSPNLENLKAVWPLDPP
# How it was run: as §1
# [13] = target: T9, SPDEF (Homo sapiens, UniProt O95238 1-335)
# T9 sequence: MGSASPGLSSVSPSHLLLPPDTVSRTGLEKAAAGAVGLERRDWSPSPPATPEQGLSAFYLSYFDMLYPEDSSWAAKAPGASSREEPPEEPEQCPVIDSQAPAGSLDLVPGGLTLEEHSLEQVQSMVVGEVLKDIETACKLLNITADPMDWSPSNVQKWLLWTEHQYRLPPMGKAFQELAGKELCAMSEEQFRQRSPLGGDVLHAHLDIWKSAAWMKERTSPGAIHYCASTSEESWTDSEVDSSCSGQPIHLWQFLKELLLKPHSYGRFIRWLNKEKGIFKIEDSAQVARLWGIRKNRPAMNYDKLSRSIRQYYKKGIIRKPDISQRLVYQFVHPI
# How it was run: as §1
# [14] = target: T10, ETV7 (Homo sapiens, UniProt Q9Y603 1-341)
# T10 sequence: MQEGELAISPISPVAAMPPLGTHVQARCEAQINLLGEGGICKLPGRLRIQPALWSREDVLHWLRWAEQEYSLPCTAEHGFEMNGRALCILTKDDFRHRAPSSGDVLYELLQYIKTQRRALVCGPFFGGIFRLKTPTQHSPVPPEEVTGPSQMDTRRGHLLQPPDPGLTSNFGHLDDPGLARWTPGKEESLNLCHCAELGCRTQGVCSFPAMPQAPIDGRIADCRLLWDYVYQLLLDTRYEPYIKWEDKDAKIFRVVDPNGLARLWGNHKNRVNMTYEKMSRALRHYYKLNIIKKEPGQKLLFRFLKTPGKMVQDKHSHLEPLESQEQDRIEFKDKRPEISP
# How it was run: as §1
# [15] = target: T11, ETV3 (Homo sapiens, UniProt P41162-2 1-143)
# T11 sequence: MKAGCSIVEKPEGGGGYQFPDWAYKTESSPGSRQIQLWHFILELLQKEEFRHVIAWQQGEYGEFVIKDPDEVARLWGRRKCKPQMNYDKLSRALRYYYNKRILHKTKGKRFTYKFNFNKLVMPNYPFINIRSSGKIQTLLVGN
# How it was run: as §1
# [16] = target: ETV6 (Homo sapiens, UniProt P41212 1-452)
# How it was run: as §1
# Sequence of ETV6 (P41212 whole entry): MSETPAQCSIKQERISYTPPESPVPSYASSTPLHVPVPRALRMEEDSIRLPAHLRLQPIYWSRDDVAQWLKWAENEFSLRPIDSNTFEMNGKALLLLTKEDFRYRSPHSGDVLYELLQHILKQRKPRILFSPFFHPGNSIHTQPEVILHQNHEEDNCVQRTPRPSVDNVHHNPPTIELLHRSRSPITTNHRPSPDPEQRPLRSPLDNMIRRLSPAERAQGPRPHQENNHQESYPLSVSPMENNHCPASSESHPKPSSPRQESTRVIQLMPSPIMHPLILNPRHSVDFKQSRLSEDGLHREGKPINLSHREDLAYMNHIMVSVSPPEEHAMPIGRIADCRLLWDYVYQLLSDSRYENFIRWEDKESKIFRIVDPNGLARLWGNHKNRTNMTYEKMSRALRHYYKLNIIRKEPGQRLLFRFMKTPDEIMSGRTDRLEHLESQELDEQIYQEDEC
# Sequence of ELF4 (Q99607 whole entry): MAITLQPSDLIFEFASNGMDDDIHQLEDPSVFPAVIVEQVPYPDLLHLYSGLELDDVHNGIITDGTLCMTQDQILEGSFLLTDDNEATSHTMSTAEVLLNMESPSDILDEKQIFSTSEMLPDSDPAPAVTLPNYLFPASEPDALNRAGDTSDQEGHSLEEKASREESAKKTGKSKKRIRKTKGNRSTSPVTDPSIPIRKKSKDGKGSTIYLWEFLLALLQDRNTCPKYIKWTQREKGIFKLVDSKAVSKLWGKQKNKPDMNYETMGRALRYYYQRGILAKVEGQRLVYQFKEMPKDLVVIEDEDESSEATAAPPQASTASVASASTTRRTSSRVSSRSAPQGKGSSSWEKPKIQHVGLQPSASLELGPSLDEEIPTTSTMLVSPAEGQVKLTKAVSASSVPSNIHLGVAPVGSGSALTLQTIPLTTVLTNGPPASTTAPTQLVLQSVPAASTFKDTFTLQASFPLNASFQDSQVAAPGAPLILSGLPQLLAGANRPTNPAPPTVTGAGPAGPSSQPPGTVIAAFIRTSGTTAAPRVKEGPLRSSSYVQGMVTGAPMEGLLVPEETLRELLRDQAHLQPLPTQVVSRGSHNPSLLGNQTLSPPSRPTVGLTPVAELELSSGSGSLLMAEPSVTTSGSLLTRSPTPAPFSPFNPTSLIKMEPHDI
# Sequence of ETV1 (P50549 whole entry): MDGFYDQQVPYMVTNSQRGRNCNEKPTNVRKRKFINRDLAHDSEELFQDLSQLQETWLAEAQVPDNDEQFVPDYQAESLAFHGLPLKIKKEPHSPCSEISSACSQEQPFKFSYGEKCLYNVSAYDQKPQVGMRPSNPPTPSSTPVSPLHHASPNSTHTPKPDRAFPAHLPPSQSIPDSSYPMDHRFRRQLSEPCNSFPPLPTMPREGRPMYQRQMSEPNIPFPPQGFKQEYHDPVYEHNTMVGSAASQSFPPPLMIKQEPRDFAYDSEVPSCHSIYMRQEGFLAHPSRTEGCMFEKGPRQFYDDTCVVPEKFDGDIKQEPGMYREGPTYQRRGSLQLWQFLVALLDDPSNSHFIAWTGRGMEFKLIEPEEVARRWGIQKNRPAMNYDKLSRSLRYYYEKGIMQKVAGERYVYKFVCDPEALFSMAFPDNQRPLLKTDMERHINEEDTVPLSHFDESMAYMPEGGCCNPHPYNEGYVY
# Sequence of ETV5 (P41161 whole entry): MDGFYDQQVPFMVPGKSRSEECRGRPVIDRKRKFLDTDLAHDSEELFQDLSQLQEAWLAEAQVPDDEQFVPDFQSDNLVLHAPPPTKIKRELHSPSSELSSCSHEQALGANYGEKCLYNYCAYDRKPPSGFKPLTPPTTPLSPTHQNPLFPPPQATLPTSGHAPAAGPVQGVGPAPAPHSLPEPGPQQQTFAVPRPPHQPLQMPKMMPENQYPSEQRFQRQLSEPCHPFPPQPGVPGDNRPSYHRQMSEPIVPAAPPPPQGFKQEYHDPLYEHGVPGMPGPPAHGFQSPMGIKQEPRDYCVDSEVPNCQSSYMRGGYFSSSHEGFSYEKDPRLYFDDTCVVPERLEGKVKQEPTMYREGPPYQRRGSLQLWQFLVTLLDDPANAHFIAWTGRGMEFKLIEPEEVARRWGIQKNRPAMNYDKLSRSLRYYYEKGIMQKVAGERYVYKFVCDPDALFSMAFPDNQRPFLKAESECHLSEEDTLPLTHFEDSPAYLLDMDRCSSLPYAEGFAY
# Sequence of ELF1 (P32519 whole entry): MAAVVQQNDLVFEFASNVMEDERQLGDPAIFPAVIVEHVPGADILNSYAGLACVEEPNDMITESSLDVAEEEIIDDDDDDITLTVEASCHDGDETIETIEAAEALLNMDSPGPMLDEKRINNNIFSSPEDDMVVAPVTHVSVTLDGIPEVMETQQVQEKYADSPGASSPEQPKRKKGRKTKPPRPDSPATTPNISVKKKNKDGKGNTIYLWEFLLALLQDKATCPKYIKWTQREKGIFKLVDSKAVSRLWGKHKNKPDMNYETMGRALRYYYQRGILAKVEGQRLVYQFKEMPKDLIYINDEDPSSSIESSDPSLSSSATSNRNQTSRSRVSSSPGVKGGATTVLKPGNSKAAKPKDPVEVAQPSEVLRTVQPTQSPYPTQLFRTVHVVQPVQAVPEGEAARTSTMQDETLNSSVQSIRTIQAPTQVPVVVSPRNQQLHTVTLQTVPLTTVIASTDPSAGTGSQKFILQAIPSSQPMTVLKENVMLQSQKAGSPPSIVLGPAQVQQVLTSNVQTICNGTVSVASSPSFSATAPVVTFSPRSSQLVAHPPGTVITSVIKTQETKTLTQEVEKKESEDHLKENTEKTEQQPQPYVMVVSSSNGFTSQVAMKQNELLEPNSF
sequence,measurement,setting,value
CGCCGG,binding signal,[1],"1.21 fold enrichment (6-mer frequency, TF over GST control)"
same,binding signal,[2],"1.14 fold enrichment (6-mer frequency, TF over GST control)"
same,binding signal,[3],"1.19 fold enrichment (6-mer frequency, TF over GST control)"
same,binding signal,[4],"1.03 fold enrichment (6-mer frequency, TF over GST control)"
same,binding signal,[5],"1.19 fold enrichment (6-mer frequency, TF over GST control)"
same,binding signal,[6],"1.08 fold enrichment (6-mer frequency, TF over GST control)"
same,binding signal,[7],"1.4 fold enrichment (6-mer frequency, TF over GST control)"
same,binding signal,[8],"1.15 fold enrichment (6-mer frequency, TF over GST control)"
same,binding signal,[9],"1.02 fold enrichment (6-mer frequency, TF over GST control)"
same,binding signal,[10],"1.13 fold enrichment (6-mer frequency, TF over GST control)"
same,binding signal,[11],"1.02 fold enrichment (6-mer frequency, TF over GST control)"
same,binding signal,[12],"1.06 fold enrichment (6-mer frequency, TF over GST control)"
same,binding signal,[13],"1.05 fold enrichment (6-mer frequency, TF over GST control)"
same,binding signal,[14],"1.08 fold enrichment (6-mer frequency, TF over GST control)"
same,binding signal,[15],"1.1 fold enrichment (6-mer frequency, TF over GST control)"
same,binding signal,[16],"1.05 fold enrichment (6-mer frequency, TF over GST control)"
